MARV entry inh = blocks Marburg virus binding to or entry into cells. Marburg virus pseudotyped entry inhibition, cell reporter. Potency, µM (titrated, usually from 37.8 µM), for the others: at the highest dose activity change, negative = inhibition, hits mostly inhibitors. 300,000 tested, 1.8% active. AID 540276; calls by dose curve; tested in HEK293 cells; note: potency is the fitted concentration of half-maximal effect; % is set by controls: 0 for no effect and ±100 for the full control effect
Pf growth 96h = P. falciparum growth inhibition at 96 hour, primary screen for plastid delayed-death inhibitors | P. falciparum luciferase reporter growth, 96 h | Potency, µM (highest dose often 28.7 µM), for the others: top-dose activity change, negative = inhibition, most hits filed as inhibitors | 320,000 tested, 6.9% active; note: potency is the fitted concentration of half-maximal effect; % is set by controls: 0 for no effect and ±100 for the full control effect
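Two-generation exposure (96 h) targets delayed-death phenotype. Reporter parasites carrying integrated firefly luciferase, in red cells at 2% hematocrit and 0.05% parasitemia final, kept at 37 C, 5% CO2; luminescence loss indicates inhibition.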
LASV entry inh = blocks Lassa virus binding to or entry into cells; Lassa virus pseudotype entry inhibition, cell reporter; Potency, µM (titrated, usually from 37.9 µM), for inactives: at the top dose activity change, negative = inhibition, actives largely listed as inhibitors; 300,000 tested, 1.2% active; AID 540256; calls by dose curve; tested in HEK293 cells; note: potency is the fitted concentration of half-maximal effect; % is set by controls: 0 for no effect and ±100 for the full control effect; nearly all actives have a fitted effect of over 50% in size
Shiga inhibitor = inhibitors of Shiga toxin in Vero cells. Vero cells, Shiga toxin protein synthesis inhibition reporter. 290,000 tested, 9.2% active. inhibition, % at 38.7 µM. AID 2315; in the data active = inhibition mostly above about 28%, no sharp cut-off; inactive = mostly below about 43%; note: 0% is about no effect
Cycloheximide cs = affects cycloheximide protein synthesis inhibition readout, counter-screen; cell reporter, cycloheximide protein synthesis inhibition counterscreen; max response, %; 300,000 tested, 12% active; in the data active = max response mostly above about 13%, no sharp cut-off; inactive = mostly below about 14%; note: read at 38.3 µM for the half of the compounds with a filed dose; 0% is about no effect
Pf growth 48h = inhibits P. falciparum growth in the first generation, 48 h | Potency, µM (doses to about 28.7 µM), for the others: top-dose activity change, negative = inhibition, hits mostly inhibitors | 310,000 tested, 5.9% active | AID 504832 | P. falciparum luciferase growth in erythrocytes, 48 h; note: potency is the fitted concentration of half-maximal effect; % is set by controls: 0 for no effect and ±100 for the full control effect
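Luciferase-expressing P. falciparum in infected erythrocytes (2% hematocrit, 0.1% parasitemia final) in RPMI 1640/0.5% Albumax were exposed to compound for 48 hours at 37 C, 5% CO2; growth read as luminescence.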
An asterisk follows results filed as active; ? = inconclusive; / = no result given; + = active, no number; [ ] = dose if it differs, or a comment. A selection: hits, their analogues and other compounds. The true share with any hit is near 19%. Unless noted, calls come from the whole dose curve; as a rule, active = well fitted inhibition curve with a large enough effect; inconclusive = small, poorly fitted or top-dose-only effect, or another doubt; inactive = no such curve, though single readings can be large or run the other way.

SMILES	MARV entry inh	Pf growth 96h	LASV entry inh	Shiga inhibitor	Cycloheximide cs	Pf growth 48h
Cc1ccc(-c2nc(C#N)c(N3CCCCC3)o2)cc1	/	-20%	/	22	2	/
CN1C(=O)/C(=C/c2coc3ccc(O)cc3c2=O)SC1=S	/	0%	/	-4	-1	-3%
Cc1ccc2scc(N3CCN(c4cccc(C(F)(F)F)c4)CC3)c(=O)c2c1	/	/	?	16	12	/
CCOc1ccc(Cn2nnc(C(=O)NCCc3ccc(Cl)cc3)c2N)cc1	/	5.2µM*	/	1	-6	/
Cc1nc(NC(=O)C(C)Oc2cccc(Cl)c2)sc1C(=O)N(C)C (centres undefined)	?	13%	-21%	46	11	32%
O=C1CC(c2ccccc2)c2cc(O)ccc2O1 (centres undefined)	-5%	10µM*	-16%	-3	-2	-14%
COc1ccc(C2CC3(CC(C)(C)NC(=S)N3)Oc3cc(O)cc(C)c32)cc1 (centres undefined)	?	4.1µM*	?	1	-2	?
COc1ccc(-c2noc(CSc3nc(N)cc(=O)[nH]3)n2)cc1	/	53%	-5%[46.1 µM]	33	8.0*	73%
O=C(OCC(=O)N1CCOCC1)c1cnc(Cl)c(Cl)c1	/	6%	/	/	/	3%
COc1ccc(NC(=O)c2cc(C)nc3c2c(C)nn3-c2ccc(C)cc2)cc1OC	/	/	1%[46.1 µM]	/	/	/
COc1ccccc1/C=N/Nc1cc(C)nc(N2CCOCC2)n1	/	?	/	22	24*	?
COc1cccc(N(CC(=O)N2CCN(C)CC2)S(=O)(=O)c2ccc(C)cc2)c1	6%	12µM*	-15%	-7	-2	-10%
COc1cccc(C2c3[nH]c4ccccc4c3C[C@H]3C(=O)N(c4ccccc4C(=O)N4CCCC4C(=O)O)C(=O)N23)c1 (some centres undefined)	/	?	/	-4	0	?
COc1cccc(-c2nnc(NC(=O)C3CCCCC3)o2)c1	/	-5%	/	-12	-5	/
COc1cccc(Cn2nnc(C(=O)NCc3ccc(F)cc3)c2N)c1	/	53%	/	-16	-6	/
Cc1ccc2cc(C)c(N3CCN(c4ccccn4)CC3)nc2c1	5%	/	/	51*	28	-9%
CCN(CC)CCN(Cc1cc2ccc(C)cc2[nH]c1=O)C(=S)Nc1ccccc1C(=O)OC	2µM*	47%	?	-15	-2	13µM*
CS(=O)(=O)Cc1cccc(C(=O)NC2CCSc3ccccc32)c1 (centres undefined)	2%	75%	?	17	10	6%
O=C(O)c1ccc(NS(=O)(=O)c2cccc(C(=O)Nc3ccccc3[N+](=O)[O-])c2)cc1	/	0%	/	-4	6	4%
COC(=O)c1cc2sc(Cl)cc2n1CC(=O)Nc1cc(C)cc(C)c1	6%[46.1 µM]	/	/	/	/	/
COc1ccc(N(C)C(=O)c2ccc(NC(=O)CCS(=O)(=O)c3cccs3)cc2)cc1	17%[46.1 µM]	?	6%	13	-3	-10%
NNC(=O)COc1ccc(-c2nccc(-c3ccc(F)cc3)n2)cc1	/	12µM*	/	-4	1	?
O=C(C1CCN(Cc2ccccc2O)CC1)N1CCN(Cc2ccc3c(c2)OCO3)CC1	?	?	2%	-12	-1	-25%
Cc1cc(Cl)nc(-n2nc(C)cc2C)n1	-3%	-6%	12%	12	1	-1%
O=C1C2CC=C(Cl)CC2C(=O)N1CCc1ccccc1 (centres undefined)	4%	/	16%[14.3 µM]	27	19	?
SMILES	MARV entry inh	Pf growth 96h	LASV entry inh	Shiga inhibitor	Cycloheximide cs	Pf growth 48h
CCCc1cnc(N2CCN(C(=S)NC)CC2)nc1	?	104%	6%	66*	44*	144%
Cc1cccc(C(=O)O/N=C/c2c(N3CCOCC3)n(C)c3ccccc23)c1	/	1.9µM*	/	-7	-2	6.6µM*
Cc1cccc(C)c1Nc1nc2ccccc2o1	/	-5%	/	-4	-4	?
O=C(NNC1CC(=O)N(c2ccc(Br)cc2)C1=O)c1cccs1 (centres undefined)	/	59%	/	35*	14	16%
CC(=O)c1ccc(Oc2ccc(C(C)=O)cc2)cc1	0%	?	1%	83	17*	135%
COc1ccc(N(Cc2cccs2)C(=O)Nc2ccccc2)cc1	?	/	-14%[46.1 µM]	/	/	/
CCOc1[nH]c(/N=C/c2ccco2)c(C#N)c1C#N	6%	10%	-1%	13	-1	22%
Cc1cccc(NC(=O)CN(c2ccc(C(C)C)cc2)S(=O)(=O)c2c(C)nn(C)c2C)n1	0%	2.9µM*	/	-13	-5	/
COC(=O)C(C)NC(=O)c1ccc(C(C)(C)C)cc1 (centres undefined)	?	17%	?	77*	31*	41%
CCN1C[C@]2(COC(=O)c3ccccc3N)CC[C@H](OC)C34[C@@H]5C[C@H]6[C@H](OC)[C@@H]5[C@](O)(C[C@@H]6OC)[C@@](O)([C@H]13)[C@@H](OC)[C@@H]42	0%	?	/	-15	-3	?
O=C(Cn1ncc(N2CCOCC2)c(Br)c1=O)c1ccc(Cl)cc1	/	40%	/	80*	35*	53%
COC(=O)c1ccc(COc2ccc3c(C)c(C)c(=O)oc3c2C)o1	17%	/	?	65*	15*	?
CCCCN(CC)c1nc(-c2ccncc2)nc2ccccc12	?	/	0%	-16	-1	2.9µM*
CCCSC1=NC2(CCN(C(=O)NC3CCCCC3)CC2)N=C1c1ccccc1	/	/	-11%[46.1 µM]	/	/	/
Cc1ccc(NC(=O)/C=C/c2ccccc2Cl)cc1Cl	/	/	9%[46.1 µM]	/	/	/
CC(C)c1ccc(C(C(=O)NC2CCCC2)N(C(=O)CNC(=O)c2ccco2)c2cccnc2)cc1 (centres undefined)	9%[46.1 µM]	-15%	-8%	6	-3	-6%
O=C1S/C(=C\c2cccs2)C(=O)N1c1ccc(O)cc1	/	117%	/	63*	38*	37%
Cc1ccc(Nc2ccc(C(=O)O)cc2N)cc1	15%	?	?	52	22*	98%
CC(C)(C)NS(=O)(=O)c1ccc2[nH]c3c(c2c1)CCCCC3	?	?	-21%	-4	8	?
Cc1[nH]c2ccccc2c1C(=O)/C=C/c1ccccc1	?	?	16%	56*	37*	33%
CC1(C)CC(=O)C2=C(C1)OC1=C(C(=O)CC(C)(C)C1)C2c1ccc(O)cc1O	?	10µM*	-87%	-15	-10	12µM*
CCOC(=O)c1c(C)oc2c1cc(O)c1ccccc12	-22%	-2%	11%	108*	35*	120%
CC(/C=N/n1c(-c2ccncc2)n[nH]c1=S)=C\c1ccco1	/	4%	/	-4	-2	75%
Cc1cc(C)n(-c2nc3ccccc3c(=O)n2OCC(C)C)n1	?	8%	?	14	-1	18%
COCCCN1C(=O)C(=O)/C(=C(/O)c2ccc(S(=O)(=O)N3CCCCC3)cc2)C1c1ccc(OC)cc1 (centres undefined)	/	13%	/	-5	-2	32%

High-throughput results (PubChem BioAssay)
